Experimental data taken from PubChem BioAssay (NCATS).
Inconclusive results are not listed. A call without a number means that no potency is given here. Where a structure was tested more than once in an assay, its records may differ in their call. Active and inactive are the calls of the source. Unless noted, calls follow the shape of the dose curve; as a rule, active = well fitted curve in the direction sought with a large enough effect; inconclusive = small, poorly fitted or top-dose-only effect, or another doubt; inactive = no such curve, though single readings can be large; an effect the other way counts as inactive or inconclusive.

Tests used:
[1] = qHTS for Inhibitors of Plasmodium falciparum (GB4) proliferation (AID 504315); also: nearly all actives have a fitted effect of over 50% in size
How it was run: (§1)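 Erythrocytes infected with P. falciparum line (0.3% parasitemia, 2.5% hematocrit final) incubated with compounds 72 h at 37 °C, 5% CO2; SYBR Green lysis buffer added, fluorescence read next day. Normalized to 0.29 uM artemisinin and DMSO.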

[2] = qHTS for Inhibitors of Plasmodium falciparum (7G8) proliferation (AID 504316); also: nearly all actives have a fitted effect of over 65% in size
How it was run: as §1

[3] = qHTS for Inhibitors of Plasmodium falciparum (CP250) proliferation (AID 504320)
How it was run: as §1

[4] = target: Atrial natriuretic peptide receptor 1 (Homo sapiens) (UniProt P16066); assay: Natriuretic polypeptide receptor (hNpr1) antagonism - Pilot CMLD screen (AID 1347052; calls by dose curve;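 also: cGMP level read as GloSensor luciferase luminescence after agonist stimulation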)
Chain of Atrial natriuretic peptide receptor 1 (Homo sapiens) (P16066 whole entry, looked up): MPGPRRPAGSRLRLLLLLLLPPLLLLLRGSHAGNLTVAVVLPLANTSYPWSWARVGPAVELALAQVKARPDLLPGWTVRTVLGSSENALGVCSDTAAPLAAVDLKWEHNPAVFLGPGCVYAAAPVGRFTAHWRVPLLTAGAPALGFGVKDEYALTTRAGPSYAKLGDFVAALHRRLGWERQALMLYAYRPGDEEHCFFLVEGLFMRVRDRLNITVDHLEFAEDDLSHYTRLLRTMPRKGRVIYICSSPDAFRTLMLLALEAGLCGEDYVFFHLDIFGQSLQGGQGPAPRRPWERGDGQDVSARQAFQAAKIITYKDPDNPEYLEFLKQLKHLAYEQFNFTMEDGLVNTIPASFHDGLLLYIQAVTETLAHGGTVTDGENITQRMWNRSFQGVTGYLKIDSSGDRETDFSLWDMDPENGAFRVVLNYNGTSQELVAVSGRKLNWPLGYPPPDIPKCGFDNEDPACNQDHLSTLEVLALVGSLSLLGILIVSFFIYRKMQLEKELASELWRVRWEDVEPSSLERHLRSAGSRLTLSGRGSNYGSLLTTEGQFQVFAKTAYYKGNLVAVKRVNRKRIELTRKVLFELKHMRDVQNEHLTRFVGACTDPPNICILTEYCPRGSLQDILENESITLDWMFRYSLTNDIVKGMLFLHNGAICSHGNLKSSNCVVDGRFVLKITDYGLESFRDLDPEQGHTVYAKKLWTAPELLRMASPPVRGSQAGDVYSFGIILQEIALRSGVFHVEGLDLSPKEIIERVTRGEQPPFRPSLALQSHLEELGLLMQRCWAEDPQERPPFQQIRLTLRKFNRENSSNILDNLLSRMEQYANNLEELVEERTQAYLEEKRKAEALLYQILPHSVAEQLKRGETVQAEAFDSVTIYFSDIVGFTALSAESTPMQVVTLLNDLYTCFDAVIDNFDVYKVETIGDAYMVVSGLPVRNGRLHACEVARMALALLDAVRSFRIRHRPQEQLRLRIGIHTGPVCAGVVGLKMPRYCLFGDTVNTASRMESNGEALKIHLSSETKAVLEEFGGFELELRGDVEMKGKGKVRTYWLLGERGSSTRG

[5] = qHTS for Inhibitors of Plasmodium falciparum (HB3) proliferation (AID 504318); also: nearly all actives have a fitted effect of over 60% in size
How it was run: as §1
Potency is read from the fitted curve at half-maximal effect.

Structure (SMILES) | Potency [1] | Potency [2] | Potency [3] | Potency [4] | Potency [5] | outcome [4]
COc1ccc(-c2nc(-c3ccccc3)c(NC(C)(C)C)o2)cc1 | 1.69 µM (active) and inactive | 1.51 µM (active) and inactive | inactive | inactive |  | 
C[C@H]1C=CCC(=O)N[C@@H](c2ccc3ccccc3c2)[C@@H](C)C=CCC(=O)N[C@@H]1c1ccc2ccccc2c1 | inactive |  | inactive | inactive | inactive | 
CC1=C[C@]2(O[C@H](COc3ccccc3)C1)C(=O)N(C)c1ccccc12 | inactive |  | inactive |  | inactive | inactive
COc1cccc([C@@H]2Oc3ccc(Br)cc3C(=O)[C@@H]2O)c1 | inactive |  | inactive | inactive | inactive | 
COc1ccc2c3c(c(=O)oc2c1)[C@H]1O[C@](CCCCN2C(=O)c4ccccc4C2=O)(Cc2cc(OC)c(OC)cc21)O3 | 2.69 µM (active) |  |  | inactive | 1510 nM (active) | 
COc1ccc([C@]23Cc4ccccc4[C@H](O2)c2c(cc(-c4ccccc4)oc2=O)O3)cc1 | inactive |  | inactive | inactive | inactive | 
N#Cc1ccc2c(c1)C[C@]1(CCCCN3C(=O)c4ccccc4C3=O)Oc3cc(-c4ccccc4)oc(=O)c3[C@H]2O1 | inactive |  | inactive | inactive | inactive | 
CC#C[C@H](C)[C@@H](OCOC)[C@H](C[C@H](C)Cc1cc(Br)cc(OCc2ccccc2)c1OC)OC | 1.51 µM (active) |  |  | inactive | 1690 nM (active) | 
CCN1C(=NCc2cccc(C(F)(F)F)c2)NC(c2cccc(F)c2)C(C(=O)OC)=C1C (stereo not drawn) | 0.757 µM (active) |  |  | inactive | inactive | 
CCc1cc2c(nc1CC)CCN(CCC(C)=NOC[C@@H](O)[C@H]1O[C@@H]3OC(C)(C)O[C@H]3[C@@H]1O)C2 | inactive |  | inactive | inactive | 2940 nM (active) | 
CCN1C(=NCc2cccc(C(F)(F)F)c2)NC(c2cccc(C(F)(F)F)c2)C(C(=O)OC)=C1C (stereo not drawn) | 0.0953 µM (active) |  | 757 nM (active) | inactive | inactive | 
CCCNC(=O)OC[C@H]1O[C@H](CCON=C2[C@H]3CCn4c(=O)n(-c5ccccc5)c(=O)n4[C@@H]3[C@H](O)[C@@H]3O[C@H]23)C=C[C@H]1Oc1ccc(OC)cc1 | inactive |  | inactive | inactive | inactive | 
CC(=O)OC[C@H]1O[C@H](C#CCCCc2ccccc2)C=C[C@H]1OC(C)=O | inactive | inactive | inactive | inactive |  | 
CC(C)=CCCC(C)=CCN1C(=O)[C@]2(O[C@H](COc3ccccc3)CC3=CCCC32)c2c(Br)cccc21 (stereo partly drawn) | 1.51 µM (active) |  |  | inactive | 1690 nM (active) | 
COC[C@H]1O[C@H](c2ccccc2)C=C[C@H]1OCc1cccc(Br)c1 | inactive | inactive | inactive | inactive |  | 
COC(=O)[C@H]1C[C@@]2(CC=C(C)C)C(=O)[C@@](CC=C(C)C)(C(=O)C(C(=O)c3ccccc3)=C2OC)C1(C)C | inactive | inactive | inactive | inactive |  | 
CCN1C(=NCCCOC(C)C)N[C@@H](CCc2ccccc2)[C@H](C(=O)NCCCOC(C)C)[C@H]1C | inactive |  |  | inactive | inactive | 

Structure (SMILES) | Potency [1] | Potency [2] | Potency [3] | Potency [4] | Potency [5] | outcome [4]
COC(=O)[C@]1(CC=Cc2ccccc2)C=C[C@@H](C)[C@H](c2ccccc2Br)N1C(=O)C(F)(F)F | 1.69 µM (active) |  |  | inactive | 1900 nM (active) | 
CC(C)[C@@H](OCc1ccccc1)[C@H](C)CON=C1[C@H]2CCn3c(=O)n(-c4ccccc4)c(=O)n3[C@@H]2[C@H](O)[C@@H]2O[C@H]12 | inactive |  |  | inactive | inactive | 
COc1ccc(O[C@H]2C=C[C@@H](c3ccccc3)O[C@H]2COC(=O)CCC(C)=NO[C@@H]2O[C@H](COC(C)=O)[C@@H](OC(C)=O)[C@H](OC(C)=O)[C@@H]2OC(C)=O)cc1 | inactive | inactive | inactive | inactive |  | 
COc1ccc2c(c1)CO[C@H]([C@H](O)CO)[C@H]2C=CC#Cc1ccc(C(C)(C)C)cc1 | inactive |  | inactive | inactive | inactive | 
COc1ccc([C@]23Cc4ccccc4[C@H](O2)C2=C(O3)C(=O)c3ccccc3C2=O)cc1 | 1.69 µM (active) | 1.69 µM (active) | inactive | inactive |  | 
CCN(CC)CCCN=C1NC(c2ccccc2)C(C(=O)OC)=C(C)N1CC (stereo not drawn) | inactive |  | inactive | inactive | inactive | 
COC(=O)C1=C(C(=O)OC)[C@@H]2N(CC=C(C)C)c3ccccc3[C@@]23CCC(=O)N(Cc2cccc(C(F)(F)F)c2)C3=N1 | 0.849 µM (active) |  |  | inactive | 2940 nM (active) | 
COC(=O)N[C@H](C(C(=O)OC)=C(C)NCc1ccccc1)c1cccc(C)c1 | inactive | inactive | inactive | inactive |  | 
C=C(C)C(O)C=Cc1ccc(C(F)(F)F)cc1 (stereo not drawn) | inactive |  | inactive | 5310 nM (active) | inactive | 
COC1=C[C@H](C(=O)N[C@H]2CCCC[C@H]2NC(C)=O)[C@H](C)[C@@H](c2ccccc2)CC1=O | inactive | inactive | inactive | inactive |  | 
C#CCOCC#CC[C@@]1(C(=O)OC)C=C[C@@H](C)[C@H](c2ccccc2Br)N1C(=O)C(F)(F)F | inactive |  | inactive | inactive |  | 
CC1=C[C@@H](COCc2ccccc2)O[C@@]2(C1)C(=O)Nc1cccc(Br)c12 | inactive |  | inactive | inactive |  | 
COC(=O)C1=C(C)N(Cc2ccccc2)C(=S)NC1c1ccccc1 (stereo not drawn) | inactive |  | inactive | inactive |  | 
COc1ccc([C@]23Cc4cc(OC)c(OC)cc4[C@H](O2)C2=C(CC(C)(C)CC2=O)O3)cc1 | inactive |  | inactive | inactive |  | 
COc1cc([C@@H](NC(=O)C(F)(F)F)C2CCCCC=C2c2ccccc2)cc(OC)c1OC (stereo partly drawn) | inactive |  | inactive | inactive |  | 
COc1ccc2c(c1)O[C@@H](c1cccc(C(F)(F)F)c1)[C@H](OC(=O)Nc1cc(OC)c(OC)c(OC)c1)C2=O | inactive |  | inactive | inactive |  | 
